# Results reported in the supplement of paper PMC8540655.
# Unmarked numbers belong to inactive results.
# Tested on: Aedes aegypti larvae
# Assay: larval motility relative to same well at 0 h (fraction); higher = more motile (less active compound), active = 0.4 or less
# Conditions: 10 µM; 2 h
# Method in brief: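 Larvae (Aedes aegypti, hatched in pond salt solution with yeast at 25 °C and taken 18–24 h later) were plated at about 10 per 100 µL well. Compounds at 10 µM in 1% v/v DMSO were imaged with INVAPP at 0, 2 and 24 h, alongside solvent and larvicide controls on each plate. Reported relative motility is each well's score over its own starting score, as a median of three independent larval batches.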
row,Compound,larval motility
1,Fc1ccc(-n2cc(Cn3c(-c4cccc(F)c4)nc4ccccc43)nn2)cc1,0.761
2,CC(C)Nc1ncnc2c1cnn2-c1ccc(Cl)cc1,0.689
3,O=C(Cn1cnc2ccccc2c1=O)Nc1ccccc1,0.554
4,CC(C)(C)c1cc(CCC(=O)N2CCC2)cc(C(C)(C)C)c1O,0.769
5,O=C(NCc1ccc(F)cc1)c1c(O)c2ncccc2[nH]c1=O,0.718
6,O=c1oc2ccc(Br)cc2cc1CSc1ncc[nH]1,0.806
7,Nc1cccc(-c2nc(N)nc(NC3Cc4ccccc4C3)n2)c1,1.08
8,Nc1nc(NC2Cc3ccc(F)cc3C2)nc(N2CCCCC2)n1 (stereo not given),0.662
9,O=C(O)[C@H]1C2CCC(CC2)[C@@H]1Nc1nc(-c2c[nH]c3ncc(F)cc23)ncc1F,0.877
10,OC(Cn1cncn1)(Cn1cncn1)c1ccc(F)cc1F,1.05
11,CC(C)(C)c1cc(C(=O)/C(C#N)=N/Nc2cccc(Cl)c2)no1,1.14
12,O=c1cc(Nc2ccc3ccccc3c2)[nH]c(=O)[nH]1,0.528
13,O=C(O)C[C@H]1CC[C@H](c2ccc(-c3ccc(Nc4ccc(C(F)(F)F)nc4)cn3)cc2)CC1,0.644
14,COc1cc(C(C(=O)NC2CCCCC2)N(C(=O)Cc2c[nH]c3ccccc23)c2ccc(C(C)C)cc2)cc(OC)c1OC (stereo not given),1.42
15,COc1ccc(SC(=O)N[C@H](CCC(=O)O)C(=O)O)cc1,0.861
16,OCCCCn1cnc2c(O)nc(NCc3ccc(Cl)c(Cl)c3)nc21,0.982
17,N#C/C(=C1/SC[C@H](c2ccc(Cl)cc2Cl)S1)n1ccnc1,0.983
18,O=P(O)(O)C(CCCc1cccc(Oc2ccccc2)c1)S(=O)(=O)O (stereo not given),0.663
19,COc1cc(NS(=O)(=O)c2ccc(C)cc2)c2ncccc2c1,0.89
20,O=C(Nc1nnc(-c2ccc(Cl)cc2)o1)c1nc2ccccc2s1,0.919

row,Compound,larval motility
1,COc1ccc2cc3[n+](cc2c1OCCN(CCn1cncn1)Cc1ccc(F)cc1F)CCc1cc2c(cc1-3)OCO2,0.821
2,COc1ccc(NC(=O)c2cc3ccccn3n2)cc1,0.48
3,Oc1c(C(Nc2ccccn2)c2ccccc2)ccc2cccnc12 (stereo not given),0.721
4,CCc1nc(N)nc(N)c1C#CC(C)c1cc(OC)cc(-c2ccncc2)c1 (stereo not given),0.87
5,O=C(CCc1ccc2c(c1)OCO2)NCc1ccc(-c2ccccc2F)cc1,0.778
6,O=c1[nH]c(=O)n(Cc2cccc(Oc3ccccc3)c2)cc1Nc1ccccc1,0.698
7,Nc1cc(N)c2nc(-c3ccccc3)c(Nc3ccc(F)cc3)nc2c1,0.877
8,CCOC(=O)Nc1cc(NC(C)CC(C)CN(CC)CC)c2nc(-c3ccccc3)c(-c3ccccc3)nc2n1 (stereo not given),0.848
9,CCC[C@@H]1C[C@@H](C(=O)N[C@@H]([C@H]2O[C@H](SC)[C@H](O)[C@@H](O)[C@H]2O)[C@H](C)Cl)N(C)C1,0.804
10,O=C(O)/C=C/C=C/c1cccc(Oc2cc(Cl)cc(Cl)c2)c1,1.55
11,O=c1ccc2ncc(=O)n3c2n1CC3CN1CCC(NCc2cc3c(cn2)OCCC3)CC1 (stereo not given),0.641
12,CN(C(=O)C1(c2ccc(Cl)cc2)CCC1)c1ccccc1,1.1
13,CC1(C)CC(NC(=O)C(=O)Nc2ccc(Cl)cc2)CC(C)(C)N1,0.977
14,O=C1c2cccc3cccc(c23)C(=O)N1CC1CO1 (stereo not given),0.906
15,CN(C)CCCNC(=O)c1ccc(-c2cc(O)c3ncccc3c2)cc1,0.79
16,CCc1cc(O)c(Oc2cccnc2N)cc1F,1.72
17,Cc1ncc([N+](=O)[O-])n1CC(C)O (stereo not given),1.43
18,CC(C)n1cnc2c(NCc3ccccc3)nc(NCc3ccccc3)nc21,1.3
19,CC(C)(C)c1cccc(-c2nc3cc(C(=N)N)ccc3[nH]2)c1O,1.04
20,C[C@H](Cn1cnc2c(N)ncnc21)OCP(=O)(O)O,1.31
